More than one record can exist for a structure, and the calls need not agree. Activity calls are given as the source filed them. Rule for the calls: active = hit-call score of the fitted dose curve at least 0.9, where 1 is the maximum; inactive = score below 0.9.
The compounds below were run against Hepatocyte nuclear factor 3-beta (Homo sapiens) (UniProt Q9Y261) (assay: ATG_FoxA2_CIS: Attagene CIS-FACTORIAL HepG2 Assay for human Forkhead box A2 (FOXA2) (AID 2282942)). Conditions: HepG2 cis-reporter transcription factor activity, 24 h; actives raise or lower the signal.
Chain of Hepatocyte nuclear factor 3-beta (Homo sapiens) (Q9Y261 whole entry, looked up): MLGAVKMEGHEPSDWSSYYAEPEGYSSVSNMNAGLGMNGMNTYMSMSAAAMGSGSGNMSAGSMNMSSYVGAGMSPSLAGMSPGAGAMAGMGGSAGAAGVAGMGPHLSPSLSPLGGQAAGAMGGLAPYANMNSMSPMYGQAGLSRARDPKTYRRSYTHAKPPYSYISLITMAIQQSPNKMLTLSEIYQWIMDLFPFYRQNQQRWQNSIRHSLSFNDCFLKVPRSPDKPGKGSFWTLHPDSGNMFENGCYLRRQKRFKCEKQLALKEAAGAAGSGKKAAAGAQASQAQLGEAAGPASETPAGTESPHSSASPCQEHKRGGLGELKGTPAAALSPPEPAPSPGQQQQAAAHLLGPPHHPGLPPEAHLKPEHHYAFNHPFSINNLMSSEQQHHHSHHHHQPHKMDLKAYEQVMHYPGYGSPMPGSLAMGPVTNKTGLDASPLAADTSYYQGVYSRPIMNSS
Procedure: ATG_CIS is a cell-based, multiplexed-readout assay that uses HepG2, a human liver cell line, with measurements taken at 24 hours after chemical dosing in a 24-well plate.ATG_FoxA2_CIS is one of 52 assay component(s) measured or calculated from the ATG_CIS assay. It is designed to make measurements of mRNA induction, a form of inducible reporter, as detected with fluorescence intensity signals by Reverse transcription polymerase chain reaction (RT-PCR) and Capillary electrophoresis technology.Data from the assay component ATG_FoxA2_CIS was analyzed into 1 assay endpoint. This assay endpoint, ATG_FoxA2_CIS, was analyzed with bidirectional fitting relative to DMSO as the negative control and baseline of activity. Using a type of inducible reporter, measures of mRNA for gain or loss-of-signal activity can be used to understand the reporter gene at the transcription factor-level as they relate to the gene FOXA2. Furthermore, this assay endpoint can be referred to as a primary readout, because this assay has produced multiple assay endpoints where this one serves a reporter gene function. To generalize the intended target to other relatable targets, this assay endpoint is annotated to the dna binding intended target family, where the subfamily is forkhead box protein.
Human liver HepG2 cells are transiently transfected with multiple reporter transcription units (MRTUs) in 6-well plates using FuGene 6 reagent (Roche; 3 ml FuGene/1 mg DNA). The MRTU constructs are regulated by a cis-regulating element (promoter). […] A major difference between the CIS and TRANS system is that in CIS activities of endogenous TFs are measured, whereas the TRANS assay evaluates changes in activities of exogenous, chimeric NR-Gal4 proteins. […] At the end of 24 hour incubation, total RNA was isolated using TriZol reagent (Invitrogen). The isolated RNA is then reverse-transcribed using oligo(dT) primer and Mo-MLV reverse transcriptase (Invitrogen) with DNAse I (Ambion) treatment for 30 min. The one-tenth of the produced cDNA was amplified by PCR using Taq DNA polymerase (Invitrogen) and two reporter sequence-specific primers. The PCR products were fluorescently labeled by primer extension with 6-arboxyfluorescein (6-FAM) 5'-labeled reporter sequence-specific primer (2 min at 95 C, 20 s at 68 C and 10 min at 72 C) and these products were digested with 5U of HpaI (New England Biolabs) for 2h at 37 C. The fragments were purified using Qiaquick PCR columns (Qiagen), analyzed on an ABI 3130xL genetic analyzer (Applied Biosystems) with peak positions identified by using a set of X-rhodamine (ROX)-labeled MapMarker1000 molecular weight standards (BioVentures). The raw capillary electrophoresis data was processed using Attagraph software (Attagene).

Compound | outcome | AC50
CC(COc1ccc(Oc2ccccc2)cc1)Oc1ccccn1 (stereo not given) | inactive | 
Cc1ccn2nc(S(=O)(=O)Nc3c(F)cccc3F)nc2n1 | inactive | 
O=C(O)c1cc(Oc2ccc(C(F)(F)F)cc2Cl)ccc1[N+](=O)[O-] | inactive | 
CCCOc1nn(C(=O)NS(=O)(=O)c2ccccc2C(=O)OC)c(=O)n1C | inactive | 
CNc1cnn(-c2cccc(C(F)(F)F)c2)c(=O)c1Cl | inactive | 
COP(=O)(NC(C)=O)SC (stereo not given) | inactive | 
CCOP(=S)(OCC)Oc1ccc2c(C)c(Cl)c(=O)oc2c1 | inactive | 
CNC(=O)Oc1cccc2c1OC(C)(C)O2 | inactive | 
COP(=O)(OC)SCn1c(=O)oc2cc(Cl)cnc21 | inactive | 
CC(C1CC1)C(O)(Cn1cncn1)c1ccc(Cl)cc1 (stereo not given) | inactive | 
CCOP(=S)(OCC)SCCSCC | inactive | 
CN(C)NC(=O)CCC(=O)O | inactive | 
CC(C)[C@H](C(=O)O[C@H](C#N)c1cccc(Oc2ccccc2)c1)c1ccc(Cl)cc1 | inactive | 
CCOP(=O)(OCC)Oc1cc(C)nc(C(C)C)n1 | inactive | 
CCC(=O)Nc1ccc(Cl)c(Cl)c1 | inactive | 
CCCCN(CC)c1c([N+](=O)[O-])cc(C(F)(F)F)cc1[N+](=O)[O-] | inactive | 
O=c1ccc(=O)[nH][nH]1 | inactive | 
COP(=O)(OC)C(O)C(Cl)(Cl)Cl (stereo not given) | inactive | 
CCC(=NOC/C=C/Cl)C1=C(O)CC(C2CCOCC2)CC1=O (stereo not given) | inactive | 
CCCSP(=O)(OCC)Oc1ccc(Br)cc1Cl (stereo not given) | inactive | 

Compound | outcome | AC50
CCOP(=S)(OCC)Oc1cc(C)nc(C(C)C)n1 | inactive | 
CCCCOC(=O)c1ccccc1C(=O)O |  | 81.4 µM (active)
CCCOCC(=Nc1ccc(Cl)cc1C(F)(F)F)n1ccnc1 | inactive | 
S=C1NCCN1 | inactive | 
C#CCC1=C(C)C(OC(=O)C2C(C=C(C)C)C2(C)C)CC1=O (stereo not given) | inactive | 
C=C(C)[C@H]1Cc2c(ccc3c2O[C@@H]2COc4cc(OC)c(OC)cc4[C@@H]2C3=O)O1 | inactive | 
O=[N+]([O-])c1cc(C(F)(F)F)c(Cl)c([N+](=O)[O-])c1Nc1ncc(C(F)(F)F)cc1Cl | inactive | 20 µM (active)
CN(C)[C@@H]1C(=O)C(C(N)=O)=C(O)[C@@]2(O)C(=O)C3=C(O)c4c(O)cccc4[C@@](C)(O)[C@H]3[C@H](O)[C@@H]12 | inactive | 
Nc1c(Cl)cc([N+](=O)[O-])cc1Cl |  | 76.1 µM (active)
CCNc1nc(Cl)nc(NC(C)(C)C#N)n1 | inactive | 
CON=C(C(=O)OC)c1ccccc1CON=C(C)c1cccc(C(F)(F)F)c1 | inactive | 
CSc1nnc(C(C)(C)C)c(=O)n1N | inactive | 
CCOP(=O)(NC(C)C)Oc1ccc(SC)c(C)c1 (stereo not given) | inactive | 
CCOC(=O)COc1cc(-c2nn(C)c(OC(F)F)c2Cl)c(F)cc1Cl | inactive | 
CCCCOC(=O)[C@@H](C)Oc1ccc(Oc2ccc(C#N)cc2F)cc1 | inactive | 
N#CSCSC#N | inactive | 
CSC1=N[C@@](C)(c2ccccc2)C(=O)N1Nc1ccccc1 | inactive | 
COc1cccc(C(=O)NN(C(=O)c2cc(C)cc(C)c2)C(C)(C)C)c1C | inactive | 
CC[C@H](C)[C@H]1O[C@]2(C=C[C@@H]1C)C[C@@H]1C[C@@H](C/C=C(\C)[C@@H](O[C@H]3C[C@H](OC)[C@@H](O[C@H]4C[C@H](OC)[C@@H](NC)[C@H](C)O4)[C@H](C)O3)[C@@H](C)/C=C/C=C3\CO[C@@H]4[C@H](O)C(C)=C[C@@H](C(=O)O1)[C@]34O)O2 | inactive | 
